In experiment [1] the target is Tumor susceptibility gene 101 protein (Homo sapiens) (UniProt Q99816). The experiment can be described thus: qHTS Assay for Iinhibitors of HIV-1 Budding by Blocking the Interaction of PTAP/TSG101: Hit Validation (AID 651600). Further: nearly all actives have a fitted effect of over 70% in size. Further: potency means the concentration at half of the fitted maximal effect. Summed up:
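Displacement of a FITC-labeled PTAP-motif peptide (50 nM) from the Tsg101 binding domain (10 uM) was monitored by fluorescence polarization after a 20 min room-temperature incubation.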
For orientation: Quantitative high-throughput screening tests each substance at several concentrations.

For experiment [2], the target named is Rap guanine nucleotide exchange factor 3 (Homo sapiens) (UniProt O95398). The experiment can be described thus: Confirmatory qHTS for antagonist of cAMP-regulated guanine nucleotide exchange factor 3 (EPAC1) (AID 1645880). Further: nearly all actives have a fitted effect of over 55% in size. Further: potency means the concentration at half of the fitted maximal effect.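 On activity, negative = inhibition: plate controls were DMSO only for no effect and full effect of the ATA control for full effect.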 As to conditions: EPAC1 Rap1B-BODIPY-GDP exchange, fluorescence; activity, negative = inhibition: at 115 µM (top of the series). Summed up:
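Nucleotide exchange uses 100 nM EPAC1, 250 nM RAP1B-BODIPY-GDP and 50 uM GDP, with compounds in a concentration-titration series. After 5 min at room temperature, fluorescence (480 nm ex/540 nm em) is read every 5 min for 30 min. Data are normalized to control ATA and DMSO.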

Experiment [3] has the same target. The experiment can be described thus: Confirmatory qHTS for agonist of cAMP-regulated guanine nucleotide exchange factor 3 (EPAC1) (AID 1645881). Further: nearly all actives have a fitted effect of over 75% in size. Further: potency means the concentration at half of the fitted maximal effect.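 On activation: EPAC1 catalysed release of BODIPY-GDP from Rap1B seen as fluorescence loss; 100% = effect of cAMP agonist control.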
Experiment [4] has as its target Rap guanine nucleotide exchange factor 4 (Homo sapiens) (UniProt Q8WZA2). The experiment can be described thus: Confirmatory qHTS for agonist of cAMP-regulated guanine nucleotide exchange factor 4 (EPAC2) (AID 1645884).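 Further: nucleotide exchange releases bodipy-GDP from Rap1 and this lowers its fluorescence; nearly all actives have a fitted effect of over 65% in size.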 Further: potency means the concentration at half of the fitted maximal effect. On activation: on the % scale 0 is the no-effect control and ±100 the full control effect.
Experiment [5] has the same target. The experiment can be described thus: Confirmatory qHTS for antagonist of cAMP-regulated guanine nucleotide exchange factor 4 (EPAC2) (AID 1645885). Further: nearly all actives have a fitted effect of over 25% in size. Further: potency means the concentration at half of the fitted maximal effect. On activity change, negative = inhibition: on the % scale 0 is the no-effect control and ±100 the full control effect.
For experiment [6], the target named is Rap guanine nucleotide exchange factor 3 (Homo sapiens) (UniProt O95398). The experiment can be described thus: Counterscreen qHTS for antagonist of cAMP-regulated guanine nucleotide exchange factor 3 (EPAC1) (AID 1645888).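 Further: fluorescence loss as bound BODIPY-GDP is released from Rap1B; % of control where 0% means no effect.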 Summed up: (§1)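 Rap1B-BODIPY-GDP 250 nM + GDP 50 uM; cpds 7-pt, final 9.74 nM–152 uM (activator mode) or from 7.32 nM upwards (inhibitor mode); RT; FI 480/540 nm at 5 and 30 min, then ± cAMP, reread.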
Sequence of Rap guanine nucleotide exchange factor 3 (Homo sapiens) (O95398 whole entry, looked up): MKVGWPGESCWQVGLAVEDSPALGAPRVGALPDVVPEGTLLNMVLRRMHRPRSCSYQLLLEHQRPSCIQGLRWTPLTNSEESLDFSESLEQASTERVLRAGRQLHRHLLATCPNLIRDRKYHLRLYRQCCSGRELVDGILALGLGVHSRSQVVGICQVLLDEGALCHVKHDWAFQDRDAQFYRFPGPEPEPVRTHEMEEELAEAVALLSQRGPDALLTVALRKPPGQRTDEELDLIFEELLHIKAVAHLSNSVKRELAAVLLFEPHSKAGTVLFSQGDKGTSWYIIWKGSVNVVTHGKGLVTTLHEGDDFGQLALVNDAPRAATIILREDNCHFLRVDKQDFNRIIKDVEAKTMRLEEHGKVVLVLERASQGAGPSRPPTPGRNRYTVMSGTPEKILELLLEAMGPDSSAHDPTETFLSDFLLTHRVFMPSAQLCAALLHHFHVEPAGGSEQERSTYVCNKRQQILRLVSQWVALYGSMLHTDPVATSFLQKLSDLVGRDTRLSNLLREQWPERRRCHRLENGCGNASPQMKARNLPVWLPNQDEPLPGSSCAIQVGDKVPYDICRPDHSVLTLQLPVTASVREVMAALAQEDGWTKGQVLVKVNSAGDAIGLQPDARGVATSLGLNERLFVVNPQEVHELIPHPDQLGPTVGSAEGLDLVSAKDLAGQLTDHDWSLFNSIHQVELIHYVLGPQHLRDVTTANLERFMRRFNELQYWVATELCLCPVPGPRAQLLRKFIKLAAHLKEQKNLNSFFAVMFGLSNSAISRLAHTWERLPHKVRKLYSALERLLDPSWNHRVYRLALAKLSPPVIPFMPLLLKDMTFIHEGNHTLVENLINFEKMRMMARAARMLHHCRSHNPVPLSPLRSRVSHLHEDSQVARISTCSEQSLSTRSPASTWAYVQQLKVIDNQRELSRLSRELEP

For experiment [7] the target is unchanged. The experiment can be described thus: Counterscreen qHTS for agonist of cAMP-regulated guanine nucleotide exchange factor 3 (EPAC1) (AID 1645889). Further: nearly all actives have a fitted effect of over 40% in size. Further: potency means the concentration at half of the fitted maximal effect. On activation: % of control where 0% means no effect. Summed up: as §1
A general note: A counterscreen serves to expose hits that act by an unwanted route or on another target.

Experiment [8] can be described thus: qHTS for Inhibitors of the vitamin D receptor (VDR): Hit Validation using a Texas Red Assay (AID 602201). Further: potency means the concentration at half of the fitted maximal effect. Summed up:
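After a 2-hour room-temperature incubation, polarization of Texas-Red emission was read (Ex 595 nm/Em 615 nm). Final mix contained 7 nM Texas Red, 1.5 uM VDR-LBD and LG19078.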

The target in experiment [9] is ATPase family AAA domain-containing protein 5 (Homo sapiens) (UniProt Q96QE3). The experiment can be described thus: HTS assay for small molecules that inhibit ELG1-dependent DNA repair in human embryonic kidney (HEK293T) cells expressing luciferase-tagged ELG1: Hit Confirmation (AID 624248). Further: potency means the concentration at half of the fitted maximal effect; nearly all actives have a fitted effect of over 55% in size. As to conditions: HEK293T ELG1-luciferase levels, luminescence; cells co-treated with 5-fluorouridine. Summed up:
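Suppression of ELG1-luciferase signal was read by ONE-Glo luminescence in HEK293T reporter cells after 16 h at 37 C co-treatment with compound and 5-fluorouridine as DNA-damaging agent.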

The target is the same in experiment [10]. The experiment can be described thus: qHTS screen for small molecules that inhibit ELG1-dependent DNA repair in human embryonic kidney (HEK293T) cells expressing luciferase-tagged ELG1: Hit Confirmation using MMS Stimulated ELG1 (AID 624249). Further: potency means the concentration at half of the fitted maximal effect; nearly all actives have a fitted effect of over 60% in size. The method in brief:
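Under DNA damage from MMS (final 10 µM), compounds act on ELG1-luc HEK293T cells over 16 h. Decreased luciferase, detected with Amplight, indicates inhibition of the ELG1 response.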

The nature of experiment [11]: qHTS screen for small molecules that inhibit ELG1-dependent DNA repair: Hit Confirmation with MMS Viability (AID 624251). Further: on the % scale 0 is the no-effect control and ±100 the full control effect; nearly all actives have a fitted effect of over 60% in size. Summed up: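 Under 10 µM MMS, compounds were tested on ELG1-luc HEK293T cells seeded at 2,000 cells/well; survival was determined by CellTiter-Glo luminescence 16 h post-addition.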
The nature of experiment [12]: AP1 Signaling Pathway (AID 357; active means well fitted curve in either direction with a large enough effect, not every such curve was filed as active;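 further: ME-180 reporter cells stimulated with EGF at its EC50 level; on the % scale 0 is the no-effect control and ±100 the full control effect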). The note with it: ME-180 AP-1-bla reporter, EGF-induced, beta-lactamase ratio, 5 h; at 7.69 µM (top of the series) unless noted. Summed up:
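In this screen, ME-180 cells in Opti-MEM with 0.5% dialyzed FBS received EC50 EGF and compound titrations for 5 h. AP-1 reporter beta-lactamase was detected via CCF4 ratio, giving AC50 for positive and negative modulators.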

Experiment [13] can be described thus: Stat Signaling Pathway (AID 446; active means well fitted curve in either direction with a large enough effect, not every such curve was filed as active;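 further: ME-180 cervical cancer cells given 40 pM IL-6 alongside compound; SIE-controlled beta-lactamase reporter measured as 460/530 nm FRET emission ratio; on the % scale 0 is the no-effect control and ±100 the full control effect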). The method in brief:
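Reporter line: ME-180 cervical carcinoma, SIE-beta-lactamase. Treatment: compound with 40 pM IL-6, 5 hrs, 37 C, in low-serum OPTI-MEM with 10 mM HEPES pH 7.3. Detection: 460/530 nm fluorescence.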

For experiment [14], the target named is Glucocorticoid receptor (Homo sapiens) (UniProt P04150). The experiment can be described thus: GR-GFP Redistribution (AID 450;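 active means compounds whose dose series gives a full or clear partial fitted curve of increased nuclear translocation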; further: potency means the concentration at half of the fitted maximal effect). The note with it: U2OS GR-GFP nuclear translocation, laser cytometry, 2 h.
Sequence of Glucocorticoid receptor (Homo sapiens) (P04150 whole entry, looked up): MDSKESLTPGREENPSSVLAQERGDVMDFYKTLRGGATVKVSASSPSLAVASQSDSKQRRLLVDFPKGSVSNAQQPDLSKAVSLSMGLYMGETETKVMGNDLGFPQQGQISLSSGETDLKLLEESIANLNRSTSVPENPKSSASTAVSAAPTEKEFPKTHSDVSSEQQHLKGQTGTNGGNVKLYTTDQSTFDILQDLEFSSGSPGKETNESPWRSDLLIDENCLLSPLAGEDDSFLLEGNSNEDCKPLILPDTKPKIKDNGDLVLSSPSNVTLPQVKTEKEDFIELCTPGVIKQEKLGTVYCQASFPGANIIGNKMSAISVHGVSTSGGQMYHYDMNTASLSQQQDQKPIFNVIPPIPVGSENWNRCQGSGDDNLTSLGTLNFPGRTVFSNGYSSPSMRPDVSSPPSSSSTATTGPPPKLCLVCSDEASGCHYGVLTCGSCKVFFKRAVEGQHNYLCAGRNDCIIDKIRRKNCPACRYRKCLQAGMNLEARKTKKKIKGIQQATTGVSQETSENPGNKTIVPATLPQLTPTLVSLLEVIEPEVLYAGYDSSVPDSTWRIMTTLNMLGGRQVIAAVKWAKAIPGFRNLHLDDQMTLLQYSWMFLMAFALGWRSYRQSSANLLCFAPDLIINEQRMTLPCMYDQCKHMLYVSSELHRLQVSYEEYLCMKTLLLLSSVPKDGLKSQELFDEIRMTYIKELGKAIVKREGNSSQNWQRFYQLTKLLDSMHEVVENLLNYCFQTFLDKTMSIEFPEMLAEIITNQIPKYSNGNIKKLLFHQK
A short description of experiment [15]: qHTS Assay for Identification of Small Molecule Agonists for Hypoxia Response Element Signaling Pathway (AID 914; active means well fitted activation curve with a large enough effect in the signal ratio, with a control signal flat, not every such curve was filed as active; the % refers to the signal ratio; further: potency means the concentration at half of the fitted maximal effect). As to conditions: ME-180 (cervical carcinoma) HRE-bla reporter, beta-lactamase ratio, CoCl2, 17 h; activation: stronger effect = higher value. The method in brief:
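HRE-bla ME-180 assay for agonist-like enhancement of an EC50 CoCl2 stimulus: 17 h at 37 degrees Celsius, CCF4 for 2.5 h, ratiometric 460/530 nm signal converted to %Activity and fitted to AC50.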

Values without a mark were called inactive. Inconclusive results are not listed. The list shows a part of the results. The source made the active and inactive calls. Unless noted, the call rests on the fitted dose curve; in most records, active means well fitted curve in the direction sought with a large enough effect; inconclusive means small, poorly fitted or top-dose-only effect, or another doubt; inactive means no such curve, though single readings can be large; an effect the other way counts as inactive or inconclusive.

Sequence of Rap guanine nucleotide exchange factor 4 (Homo sapiens) (Q8WZA2 whole entry, looked up): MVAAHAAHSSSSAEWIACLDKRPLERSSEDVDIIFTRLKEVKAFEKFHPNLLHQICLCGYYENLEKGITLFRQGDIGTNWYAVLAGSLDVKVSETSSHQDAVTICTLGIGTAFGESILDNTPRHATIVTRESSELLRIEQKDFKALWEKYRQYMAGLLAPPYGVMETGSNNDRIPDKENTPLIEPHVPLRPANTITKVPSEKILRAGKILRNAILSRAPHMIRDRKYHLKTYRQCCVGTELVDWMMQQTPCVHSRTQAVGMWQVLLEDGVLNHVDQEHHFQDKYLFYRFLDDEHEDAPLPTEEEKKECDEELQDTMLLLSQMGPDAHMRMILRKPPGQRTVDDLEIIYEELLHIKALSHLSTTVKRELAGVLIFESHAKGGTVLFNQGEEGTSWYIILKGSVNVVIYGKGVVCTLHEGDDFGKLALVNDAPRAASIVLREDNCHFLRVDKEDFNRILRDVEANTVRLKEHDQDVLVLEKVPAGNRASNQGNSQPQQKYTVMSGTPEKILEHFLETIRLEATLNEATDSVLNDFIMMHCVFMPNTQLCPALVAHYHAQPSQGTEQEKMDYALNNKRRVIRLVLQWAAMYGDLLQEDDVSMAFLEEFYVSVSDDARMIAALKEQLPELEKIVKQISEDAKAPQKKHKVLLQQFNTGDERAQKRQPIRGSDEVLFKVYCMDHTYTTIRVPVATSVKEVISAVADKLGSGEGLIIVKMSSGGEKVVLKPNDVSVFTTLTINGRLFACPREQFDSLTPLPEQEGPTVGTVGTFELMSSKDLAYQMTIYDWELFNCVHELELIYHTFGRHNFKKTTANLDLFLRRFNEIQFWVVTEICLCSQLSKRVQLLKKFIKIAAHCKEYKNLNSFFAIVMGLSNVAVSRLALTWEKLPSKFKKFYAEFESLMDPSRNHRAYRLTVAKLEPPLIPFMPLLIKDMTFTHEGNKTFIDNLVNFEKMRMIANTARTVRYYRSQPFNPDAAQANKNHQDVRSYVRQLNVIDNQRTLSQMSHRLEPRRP
Sequence of Tumor susceptibility gene 101 protein (Homo sapiens) (Q99816 whole entry, looked up, the tested form may be a part): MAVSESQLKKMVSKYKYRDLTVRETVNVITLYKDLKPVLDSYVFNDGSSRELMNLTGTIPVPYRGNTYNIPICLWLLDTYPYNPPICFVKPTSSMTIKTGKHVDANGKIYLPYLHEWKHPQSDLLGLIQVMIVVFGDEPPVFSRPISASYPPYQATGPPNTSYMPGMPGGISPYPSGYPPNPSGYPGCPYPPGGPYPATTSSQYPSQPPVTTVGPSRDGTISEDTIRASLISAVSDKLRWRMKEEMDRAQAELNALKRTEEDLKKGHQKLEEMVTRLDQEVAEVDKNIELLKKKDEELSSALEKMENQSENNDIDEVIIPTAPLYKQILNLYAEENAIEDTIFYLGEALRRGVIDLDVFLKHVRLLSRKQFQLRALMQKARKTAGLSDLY
Sequence of ATPase family AAA domain-containing protein 5 (Homo sapiens) (Q96QE3 whole entry, looked up, the tested form may be a part): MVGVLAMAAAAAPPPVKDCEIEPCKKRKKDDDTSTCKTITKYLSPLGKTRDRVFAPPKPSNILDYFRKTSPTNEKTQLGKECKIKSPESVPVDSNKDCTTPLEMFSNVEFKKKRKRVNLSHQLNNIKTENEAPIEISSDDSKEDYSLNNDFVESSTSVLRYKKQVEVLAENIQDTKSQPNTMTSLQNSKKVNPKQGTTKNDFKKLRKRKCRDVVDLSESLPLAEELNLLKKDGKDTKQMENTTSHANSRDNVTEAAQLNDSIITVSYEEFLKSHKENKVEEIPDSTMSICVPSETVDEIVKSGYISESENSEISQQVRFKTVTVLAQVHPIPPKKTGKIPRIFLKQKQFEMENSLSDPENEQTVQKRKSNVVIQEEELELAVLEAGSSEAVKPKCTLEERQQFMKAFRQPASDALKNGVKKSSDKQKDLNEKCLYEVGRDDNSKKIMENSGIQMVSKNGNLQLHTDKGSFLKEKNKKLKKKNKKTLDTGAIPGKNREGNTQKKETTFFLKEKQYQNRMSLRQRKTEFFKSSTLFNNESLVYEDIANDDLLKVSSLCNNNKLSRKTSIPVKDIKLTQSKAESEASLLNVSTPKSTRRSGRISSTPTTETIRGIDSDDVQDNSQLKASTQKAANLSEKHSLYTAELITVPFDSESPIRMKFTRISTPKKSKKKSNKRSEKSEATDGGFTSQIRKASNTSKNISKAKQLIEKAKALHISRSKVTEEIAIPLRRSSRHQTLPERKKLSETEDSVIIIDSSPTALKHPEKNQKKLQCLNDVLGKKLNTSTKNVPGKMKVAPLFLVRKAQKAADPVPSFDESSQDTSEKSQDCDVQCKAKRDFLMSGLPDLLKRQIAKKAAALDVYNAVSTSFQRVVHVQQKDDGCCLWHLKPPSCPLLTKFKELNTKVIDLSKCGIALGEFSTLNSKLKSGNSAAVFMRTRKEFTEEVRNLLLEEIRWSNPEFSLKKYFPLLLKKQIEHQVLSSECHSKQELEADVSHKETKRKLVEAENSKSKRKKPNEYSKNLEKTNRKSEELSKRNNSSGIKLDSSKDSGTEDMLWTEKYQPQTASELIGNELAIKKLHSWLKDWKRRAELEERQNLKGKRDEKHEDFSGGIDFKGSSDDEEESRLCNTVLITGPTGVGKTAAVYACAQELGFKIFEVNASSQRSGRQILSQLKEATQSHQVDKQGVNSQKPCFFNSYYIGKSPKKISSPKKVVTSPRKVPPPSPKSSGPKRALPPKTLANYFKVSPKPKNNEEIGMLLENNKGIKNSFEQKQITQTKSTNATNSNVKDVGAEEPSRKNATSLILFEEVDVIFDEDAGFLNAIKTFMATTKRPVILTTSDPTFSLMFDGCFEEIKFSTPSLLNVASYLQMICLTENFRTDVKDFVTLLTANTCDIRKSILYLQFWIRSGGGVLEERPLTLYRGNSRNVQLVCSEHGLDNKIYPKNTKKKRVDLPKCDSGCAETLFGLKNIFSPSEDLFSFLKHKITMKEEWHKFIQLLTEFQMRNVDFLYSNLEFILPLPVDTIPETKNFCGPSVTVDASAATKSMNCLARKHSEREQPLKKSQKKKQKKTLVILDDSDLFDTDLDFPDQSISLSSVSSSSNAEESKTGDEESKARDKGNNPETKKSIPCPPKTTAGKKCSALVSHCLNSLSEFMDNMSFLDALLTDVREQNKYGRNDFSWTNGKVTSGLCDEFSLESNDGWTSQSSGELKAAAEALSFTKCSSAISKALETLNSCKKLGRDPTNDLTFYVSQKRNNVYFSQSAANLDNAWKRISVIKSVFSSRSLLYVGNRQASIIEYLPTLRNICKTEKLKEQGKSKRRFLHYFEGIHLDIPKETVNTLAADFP

With `N#CC(C(=O)OC1CCCCC1)c1nc2ccccc2nc1N1CCOCC1` (centres undefined), the Potency in [1] was 10.3 µM (active). Besides, the Potency result in experiment [2], in [3] and in experiment [5] was “inactive” throughout. Moreover, the activation in experiment [4] is -10.2% [at 17.1 µM, percent relative to cAMP agonist control]; in [7], -0.592% [at 30.8 µM]. Moreover, the activity change, negative = inhibition in experiment [6] is -21.8% [at 30.8 µM].

For the compound `O=S(=O)(Nc1cc2nc3ccccc3nc2n1Cc1ccccc1)c1ccc(Cl)cc1`, the Potency result in experiment [8], in [3], in experiment [4], in experiment [6] and in experiment [7] was “inactive” in each case. Also, the figures for the Potency in experiment [2] and in experiment [5] were 9.53 µM (active) and 37.9 µM (active), respectively.

With `Cc1ccc(C)c2nc3sc(C(=O)N4CCCc5ccccc54)c(N)c3cc12`, in experiment [1], the Potency was 20.6 µM (active). Besides, the Potency result in [2], in experiment [3], in [4], in experiment [5] and in experiment [6] was “inactive” throughout.

For the compound `COc1ccc(-c2cc(C(=O)N(C)CC(=O)Nc3ccccc3Cl)c3ccccc3n2)cc1OC`, the Potency in [9] was 4.99 µM (active); in experiment [10] it was 12.5 µM (active). Besides, the call in experiment [11] was inactive. In addition, the Potency result in experiment [2], in [3] and in experiment [5] was “inactive” in each case. In addition, in experiment [4], the activation was 3.75% [at 17.1 µM, percent relative to cAMP agonist control]. Further, in experiment [6], the activity change, negative = inhibition is -9.19% [at 30.8 µM].

For `CC1=C(CO)C(=O)OC([C@@H](C)C2CC[C@H]3C4C[C@H]5O[C@]56[C@@H](O)C=CC(=O)[C@]6(C)C4CC[C@]23C)C1` (some centres undefined), the Potency in experiment [8] was 11.2 µM (active); in experiment [2] it was 84.9 µM (active). For the same compound, the Potency entry in experiment [3], in experiment [4], in experiment [5], in experiment [6] and in experiment [7] was “inactive” each time.

On to `CCCCCCc1cc2cc(C(=O)NC)c(=N)oc2cc1O`, for which the activity change, negative = inhibition in experiment [12] is -13% [at 17.2 µM]. The compound was classed as inactive in experiment [13]. In addition, the Potency was more than 20.6 µM in experiment [14], 3.98 µM (active) in experiment [15], 89.1 µM (active) in experiment [3] and 100 µM (active) in experiment [4]. For the same compound, the Potency result in [2], in experiment [5] and in experiment [6] was “inactive” in each case.

On to `Cc1cc(C=C2C(=O)c3ccccc3C2=O)c(C)n1-c1ccc(Cl)cc1`, for which the Potency result in experiment [1], in experiment [2], in experiment [3] and in experiment [5] was “inactive” throughout. Besides, the activation in experiment [4] is 3.84% [at 17.1 µM, percent relative to cAMP agonist control]; in [7], 7.12% [at 30.8 µM]. Besides, the activity change, negative = inhibition in experiment [6] was -26.7% [at 30.8 µM].

On to `COc1cccc(NC(=O)/C(C#N)=C/c2ccc(-c3ccc(C)cc3)o2)c1`, for which the Potency entry in experiment [1], in [2], in [3], in [4], in experiment [5] and in experiment [6] was “inactive” each time.

For the compound `CSC1=NSC2=NC(=O)/C(=C\c3coc4ccccc4c3=O)C(=N)N12`, the Potency was 5.17 µM (active) in experiment [1]; 89.1 µM (active) in experiment [3]; 100 µM (active) in experiment [4]; 16.9 µM (active) in experiment [5]; 44.7 µM (active) in [7]. Besides, the Potency result in [2] and in experiment [6] was “inactive” in each case.

The values are drawn from PubChem BioAssay (NCATS).
